Experimental data as given in PubChem BioAssay (NCI).
The panel holds about 83,000 compounds, 20% with a hit somewhere; the sample as a whole holds those more often.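 Single-concentration screen, 48 h exposure, 96-well plates. Endpoint: percent growth. Below 10 = active.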 The source made the active and inactive calls.

Legend:
Test in all cases: NCI-60 one-dose screen, 48 h (100 = growth as untreated, 0 = no growth, -100 = all killed)
Settings in all cases: 10 µM unless noted
SR leukemia = test system: SR leukemia
RPMI-8226 leukemia = test system: RPMI-8226 leukemia
OVCAR-8 ovarian = test system: OVCAR-8 ovarian
OVCAR-5 ovarian = test system: OVCAR-5 ovarian
OVCAR-4 ovarian = test system: OVCAR-4 ovarian
SK-OV-3 ovarian = test system: SK-OV-3 ovarian
IGROV1 ovarian = test system: IGROV1 ovarian
OVCAR-3 ovarian = test system: OVCAR-3 ovarian
HS 578T breast = test system: HS 578T breast
NCI/ADR-RES ovarian = test system: NCI/ADR-RES ovarian
T-47D breast = test system: T-47D breast
BT-549 breast = test system: BT-549 breast
MDA-MB-435 melanoma = test system: MDA-MB-435 melanoma
MCF7 breast = test system: MCF7 breast
HCT-116 colon = test system: HCT-116 colon
HCC-2998 colon = test system: HCC-2998 colon
KM12 colon = test system: KM12 colon
SW-620 colon = test system: SW-620 colon

Measured: growth

CC1=C(C(=O)OC(C)C)C(c2ccc3c(c2)OCO3)NC(=S)N1 (stereo not given)
inactive: SR leukemia 103% | RPMI-8226 leukemia 87.7% | OVCAR-8 ovarian 102% | OVCAR-5 ovarian 105% | OVCAR-4 ovarian 98.4% | SK-OV-3 ovarian 105% | IGROV1 ovarian 99.9% | OVCAR-3 ovarian 121% | HS 578T breast 97.3% | NCI/ADR-RES ovarian 101% | T-47D breast 91.4% | BT-549 breast 96% | MDA-MB-435 melanoma 106% | MCF7 breast 98.7% | HCT-116 colon 95.6% | HCC-2998 colon 115% | KM12 colon 108%

COc1ccc2c(c1)[n+]([O-])c(C(=O)/C=C/C=C(\Cl)c1cc(OC)c(OC)c(OC)c1)c(C)[n+]2[O-]
inactive: SR leukemia 89.5% | RPMI-8226 leukemia 109% | OVCAR-8 ovarian 43.7% | OVCAR-5 ovarian 104% | OVCAR-4 ovarian 108% | SK-OV-3 ovarian 38% | IGROV1 ovarian 64.6% | OVCAR-3 ovarian 93% | HS 578T breast 68% | NCI/ADR-RES ovarian 91% | T-47D breast 87.1% | BT-549 breast 74.9% | MDA-MB-435 melanoma 93% | MCF7 breast 83.4% | HCT-116 colon 80.6%

Cc1nc2sc(C(=O)Nc3ccccc3)c(N)c2cc1C(=O)c1ccccc1
inactive: RPMI-8226 leukemia 38% | OVCAR-8 ovarian 56% | OVCAR-5 ovarian 59% | OVCAR-4 ovarian 63% | IGROV1 ovarian 56.8% | OVCAR-3 ovarian 29.2% | HS 578T breast 13% | NCI/ADR-RES ovarian 37.8% | T-47D breast 46.3% | BT-549 breast 68.4% | MCF7 breast 11.5% | HCT-116 colon 29.7% | KM12 colon 33.7%
active: SR leukemia 8.32% | SK-OV-3 ovarian 4.72% | MDA-MB-435 melanoma -33.7%

Cc1nnc(NC(=O)c2nc(S(=O)(=O)Cc3ccc(F)cc3)ncc2Cl)s1
active: SR leukemia 1.43% | HCT-116 colon -0.743%
inactive: RPMI-8226 leukemia 37% | OVCAR-8 ovarian 56.4% | OVCAR-5 ovarian 85.6% | OVCAR-4 ovarian 101% | SK-OV-3 ovarian 101% | IGROV1 ovarian 91.1% | OVCAR-3 ovarian 21.8% | HS 578T breast 93.1% | NCI/ADR-RES ovarian 93% | T-47D breast 38.5% | BT-549 breast 26.7% | MDA-MB-435 melanoma 75.9% | MCF7 breast 44.7% | HCC-2998 colon 99.1% | KM12 colon 90.8%

C=C1C(=O)O[C@H]2[C@H]1CC/C(COC(=O)CCSCCC(=O)OC/C1=C/CC[C@@]3(C)O[C@H]3[C@H]3OC(=O)C(=C)[C@@H]3CC1)=C\CC[C@@]1(C)O[C@@H]21
inactive: OVCAR-4 ovarian 41.7% | SK-OV-3 ovarian 93.6% | HS 578T breast 19.4% | NCI/ADR-RES ovarian 53.4% | T-47D breast 19.1%
active: SR leukemia -15.8% | RPMI-8226 leukemia -27% | OVCAR-8 ovarian 9.02% | OVCAR-5 ovarian -6.34% | IGROV1 ovarian -17.3% | OVCAR-3 ovarian -68.8% | MDA-MB-435 melanoma 8.02% | SW-620 colon -23.5% | MCF7 breast 9.43% | HCT-116 colon -60.2% | HCC-2998 colon -1.54%

Cc1ccc(C2=Nc3c(N)ncnc3NC(c3ccc4c(c3)OCO4)C2)cc1 (stereo not given)
active: MDA-MB-435 melanoma -34.5% | HCC-2998 colon 2.97%
inactive: SR leukemia 15.8% | RPMI-8226 leukemia 40.1% | OVCAR-8 ovarian 81% | OVCAR-5 ovarian 74.6% | OVCAR-4 ovarian 87.6% | SK-OV-3 ovarian 78.3% | IGROV1 ovarian 32% | OVCAR-3 ovarian 37.8% | HS 578T breast 78% | NCI/ADR-RES ovarian 17.8% | T-47D breast 70.5% | SW-620 colon 18.3% | MCF7 breast 25.9% | HCT-116 colon 47% | KM12 colon 35.3%

O=[N+]([O-])/C(=C/C=C/c1ccccc1)c1ccccc1
inactive: SR leukemia 26.5% | RPMI-8226 leukemia 35.8% | OVCAR-8 ovarian 77.6% | OVCAR-5 ovarian 87.9% | OVCAR-4 ovarian 77.2% | SK-OV-3 ovarian 97.1% | HS 578T breast 56.8% | NCI/ADR-RES ovarian 78.3% | T-47D breast 46.4% | BT-549 breast 103% | MDA-MB-435 melanoma 70.6% | MCF7 breast 23.5% | KM12 colon 38.8%
active: IGROV1 ovarian -4.26% | OVCAR-3 ovarian 1.93% | SW-620 colon 5.75% | HCT-116 colon -5.29%

CCOC(=O)C(=Cc1cccc(Cl)c1)C(=O)OCC
inactive: OVCAR-5 ovarian 13.9% | OVCAR-4 ovarian 59.9% | SK-OV-3 ovarian 100% | OVCAR-3 ovarian 33.8% | HS 578T breast 68% | HCC-2998 colon 77.1% | KM12 colon 18%
active: SR leukemia 6.69% | RPMI-8226 leukemia -8.77% | OVCAR-8 ovarian -8.33% | IGROV1 ovarian 9.1% | NCI/ADR-RES ovarian 4.71% | T-47D breast -5.34% | MDA-MB-435 melanoma 6.41% | SW-620 colon -46.6% | MCF7 breast 8.93% | HCT-116 colon -47.5%

CC(C)(C)n1cc(-c2ccnc(NCCCNS(=O)(=O)c3ccc(F)cc3)c2)c(-c2cccc(F)c2)n1
inactive: SR leukemia 14.3% | RPMI-8226 leukemia 28.1% | OVCAR-8 ovarian 54.8% | OVCAR-5 ovarian 69% | OVCAR-4 ovarian 79.2% | SK-OV-3 ovarian 75.3% | IGROV1 ovarian 68.6% | OVCAR-3 ovarian 74.8% | HS 578T breast 78.9% | NCI/ADR-RES ovarian 52% | T-47D breast 24.6% | BT-549 breast 50.2% | MDA-MB-435 melanoma 73.8% | MCF7 breast 41.2% | HCT-116 colon 37% | HCC-2998 colon 54.7% | KM12 colon 40.9%

O=C(/C=C/c1ccc(Cl)cc1)c1cccc(Nc2nc(Nc3ccccc3)nc(Nc3ccccc3)n2)c1
inactive: SR leukemia 60.5% | OVCAR-8 ovarian 94.9% | OVCAR-5 ovarian 92.9% | OVCAR-4 ovarian 83.6% | SK-OV-3 ovarian 108% | IGROV1 ovarian 13.5% | OVCAR-3 ovarian 84.7% | HS 578T breast 92.7% | NCI/ADR-RES ovarian 91.9% | T-47D breast 55.6% | BT-549 breast 118% | MDA-MB-435 melanoma 102% | HCT-116 colon 29.5% | HCC-2998 colon 88.8% | KM12 colon 86%
active: RPMI-8226 leukemia -43.9% | MCF7 breast -16.9%

CC1(c2ccccc2O)NN=C(/N=C/c2cccc([N+](=O)[O-])c2)N1C(Cc1c[nH]c2ccccc12)C(=O)O (stereo not given)
inactive: SR leukemia 87.7% | RPMI-8226 leukemia 81.3% | OVCAR-8 ovarian 88.7% | OVCAR-5 ovarian 106% | OVCAR-4 ovarian 90.2% | SK-OV-3 ovarian 61.3% | IGROV1 ovarian 62% | OVCAR-3 ovarian 95% | HS 578T breast 95.8% | NCI/ADR-RES ovarian 97.1% | T-47D breast 91.1% | MDA-MB-435 melanoma 106% | SW-620 colon 94.9% | MCF7 breast 77.3% | HCT-116 colon 87% | HCC-2998 colon 97.8% | KM12 colon 96.4%

O=C1COCCN1c1ccc(Nc2nc(Cl)nc(OCc3cn(Cc4ccccc4)nn3)n2)cc1
inactive: RPMI-8226 leukemia 67.9% | OVCAR-8 ovarian 79.6% | OVCAR-5 ovarian 105% | OVCAR-4 ovarian 83% | SK-OV-3 ovarian 88.8% | IGROV1 ovarian 62.6% | OVCAR-3 ovarian 89.4% | HS 578T breast 85.3% | NCI/ADR-RES ovarian 101% | T-47D breast 68.6% | BT-549 breast 90.3% | MDA-MB-435 melanoma 96.2% | MCF7 breast 62.4% | HCT-116 colon 91.9% | HCC-2998 colon 63.7% | KM12 colon 90.5%
active: SR leukemia 8.29%

Cc1cc(Cl)ccc1Nc1nc(C(F)(F)F)ccc1C(=O)N/N=C/c1ccc([N+](=O)[O-])cc1
active: SR leukemia -1.84% | RPMI-8226 leukemia -72.6% | OVCAR-8 ovarian 9.08% | OVCAR-5 ovarian -18.6% | OVCAR-4 ovarian -11.6% | SK-OV-3 ovarian -14.9% | IGROV1 ovarian -35.1% | OVCAR-3 ovarian -18.1% | NCI/ADR-RES ovarian -32.8% | T-47D breast -1.52% | BT-549 breast 6.01% | MDA-MB-435 melanoma 6.79% | MCF7 breast -47.7% | HCT-116 colon 6.32% | KM12 colon -20.6%
inactive: HS 578T breast 97.3% | SW-620 colon 93.4%

CCOC(=O)C1=C(NC)OCC1=O
inactive: SR leukemia 93.6% | RPMI-8226 leukemia 99.6% | OVCAR-8 ovarian 98.6% | OVCAR-5 ovarian 115% | OVCAR-4 ovarian 112% | SK-OV-3 ovarian 110% | IGROV1 ovarian 113% | OVCAR-3 ovarian 109% | HS 578T breast 94.7% | NCI/ADR-RES ovarian 105% | T-47D breast 110% | MDA-MB-435 melanoma 110% | SW-620 colon 100% | MCF7 breast 103% | HCT-116 colon 108% | HCC-2998 colon 102% | KM12 colon 105%

O=C(CCC(=O)N/N=C/c1ccccc1O)N/N=C/c1ccccc1O
inactive: SR leukemia 27% | RPMI-8226 leukemia 83% | OVCAR-8 ovarian 46.4% | OVCAR-5 ovarian 82.7% | OVCAR-4 ovarian 26.2% | SK-OV-3 ovarian 50.8% | IGROV1 ovarian 48.5% | OVCAR-3 ovarian 23.4% | HS 578T breast 76.9% | NCI/ADR-RES ovarian 46.9% | T-47D breast 51.5% | BT-549 breast 76.5% | MDA-MB-435 melanoma 64.8% | MCF7 breast 39.9% | HCT-116 colon 25.9% | HCC-2998 colon 46% | KM12 colon 33%

O=[N+]([O-])c1ccc(N/N=C(/C(=N/Nc2ccc([N+](=O)[O-])cc2)c2ccccc2)c2ccccc2)cc1
inactive: SR leukemia 65.8% | RPMI-8226 leukemia 101% | OVCAR-8 ovarian 60.4% | OVCAR-5 ovarian 82.5% | OVCAR-4 ovarian 116% | SK-OV-3 ovarian 85.6% | IGROV1 ovarian 76.4% | OVCAR-3 ovarian 120% | HS 578T breast 101% | NCI/ADR-RES ovarian 63.7% | T-47D breast 88.8% | BT-549 breast 102% | MDA-MB-435 melanoma 86.4% | MCF7 breast 60.2% | HCT-116 colon 51.7% | HCC-2998 colon 105% | KM12 colon 106%

O=C(/C=C/c1cccs1)c1ccc(Cl)nc1
active: RPMI-8226 leukemia 4.19%
inactive: SR leukemia 82.5% | OVCAR-8 ovarian 99.3% | OVCAR-5 ovarian 103% | OVCAR-4 ovarian 104% | SK-OV-3 ovarian 95.7% | IGROV1 ovarian 107% | OVCAR-3 ovarian 116% | HS 578T breast 105% | NCI/ADR-RES ovarian 108% | T-47D breast 97.3% | MDA-MB-435 melanoma 94.2% | SW-620 colon 105% | MCF7 breast 67.7% | HCT-116 colon 91.1% | HCC-2998 colon 111% | KM12 colon 104%
